Experimental data as given in PubChem BioAssay (NCATS).
Results filed as inconclusive are left out. A number with no mark means an inactive call. Calls of active or inactive are those of the source. Calls come from the whole dose curve; as a rule, active = well fitted curve in the direction sought with a large enough effect in the repeat runs; inconclusive = weak or mixed curves; inactive = no such curve, though single readings can be large; an effect the other way counts as inactive or inconclusive.

These compounds were tested against Cytochrome P450 2D6 (Homo sapiens) (UniProt P10635) (assay: Cytochrome P450 family 2 subfamily D member 6 (CYP2D6) small molecule antagonists: luciferase biochemical (cell-free) qHTS assay (AID 1645840)). Conditions: P450-Glo CYP2D6 enzyme, luciferin luminescence, 1 h; series mostly up to 57.4 µM; activity change, negative = inhibition: at the top concentration.
Chain of Cytochrome P450 2D6 (Homo sapiens) (P10635 whole entry, looked up): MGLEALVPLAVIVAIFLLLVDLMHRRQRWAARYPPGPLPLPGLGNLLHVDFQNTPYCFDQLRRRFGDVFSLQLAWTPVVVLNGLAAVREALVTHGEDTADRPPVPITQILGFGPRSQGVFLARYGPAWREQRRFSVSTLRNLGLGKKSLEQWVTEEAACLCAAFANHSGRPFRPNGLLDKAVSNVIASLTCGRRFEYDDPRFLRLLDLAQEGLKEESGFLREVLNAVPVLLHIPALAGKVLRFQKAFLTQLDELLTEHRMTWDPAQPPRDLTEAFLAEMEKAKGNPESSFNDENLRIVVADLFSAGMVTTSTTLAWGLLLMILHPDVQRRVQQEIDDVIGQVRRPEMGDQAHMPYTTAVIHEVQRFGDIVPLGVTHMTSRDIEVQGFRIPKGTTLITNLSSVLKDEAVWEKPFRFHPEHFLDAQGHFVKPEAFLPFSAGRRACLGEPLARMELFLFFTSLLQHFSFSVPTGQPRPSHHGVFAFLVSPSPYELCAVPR
Summary of the method: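 P450-Glo luminescent screen: recombinant CYP2D6 enzyme–proluciferin substrate mix preincubated with compound 10 min at room temperature, then NADPH regeneration added for 1 h at room temperature. Detection reagent added for 20 min; luciferin light read as relative luminescence units.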
% is set by controls: 0 for no effect and ±100 for the full control effect; potency is the fitted concentration of half-maximal effect.
Note: nearly all actives have a fitted effect of over 55% in size.

Structure (SMILES)	Potency	activity change, negative = inhibition [%]
CCC(=O)N[C@@H]1Cc2ccccc2[C@H](c2ccccc2)C1	9.52 µM (active)	–
Cc1cc(Nc2ncc(Cl)c(Nc3ccccc3S(=O)(=O)C(C)C)n2)c(OC(C)C)cc1C1CCNCC1	16.9 µM (active)	–
O=C1NC(=Nc2ccccc2F)S/C1=C\c1ccc(C(=O)O)cc1	–	-4.56
CNC(=O)COC(=O)NCCC1CCN(c2cccc(C)n2)CC1	–	-3.49
CCn1c2ccccc2c2cc(CNC)ccc21	9.52 µM (active)	–
Cc1cc(C)c(S(=O)(=O)N(Cc2ccc(-c3cccc(S(C)(=O)=O)c3)cc2)Cc2ccc(C(F)(F)F)o2)c(C)c1	–	16.9
O=C(Nc1cccnn1)N1CCC(=Cc2cccc(Oc3ccc(C(F)(F)F)cn3)c2)CC1	10.7 µM (active)	–
Cc1ccc(C(=O)Nc2ccc(Oc3cc4cnn(C)c4cc3-c3cn[nH]c3)c(F)c2)c(=O)n1-c1ccc(F)cc1	–	7.07
N[C@@H](CC(=O)N1CCn2c(nnc2C(F)(F)F)C1)Cc1[nH]nc2c(F)c(F)ccc12	–	0.544
CO[C@@H]1COCC[C@@H]1N[C@@H]1CC[C@@](C(=O)N2CCc3ncc(C(F)(F)F)cc3C2)(C(C)C)C1	16.9 µM (active)	–
Cc1nn(C)c(COc2ccc(N3CCN(S(=O)(=O)N(C)C)CC3)cc2)c1-c1cccc2c(CCCOc3cccc4ccccc34)c(C(=O)O)n(CCN3CCOCC3)c12	–	-21
CC1(C)CC(=O)N(CCCCN2CCN(c3ncccn3)CC2)C(=O)C1	–	-27.4
CCCCN(CCCC)C(=O)CN1C[C@H](c2ccc3c(c2)OCO3)[C@@H](C(=O)O)[C@@H]1c1ccc(OC)cc1	19 µM (active)	–
CNC(=O)c1ccc(Nc2ncc(C(F)(F)F)c(NCc3nccnc3N(C)S(C)(=O)=O)n2)cc1	–	7.37
O=C(O)c1n[nH]c2c1C[C@H]1C[C@@H]21	–	8.02
O=C1CC(c2ccc([N+](=O)[O-])cc2)=NN1c1ccccc1	–	-0.208
O=C(COc1ccc(Cl)cc1)NC1CCC(NC(=O)COc2ccc(Cl)cc2)CC1 (stereo not given)	–	12.3
Cc1cc(N2CCCCC2)nc2ccccc12	10.7 µM (active)	–
Cc1[nH]cnc1C1CCN(c2nc3cccc4c3n2CCC4=O)CC1	9.52 µM (active)	–
C=C1CC[C@@H]2[C@](C)(CO)[C@H](O)CC[C@@]2(C)[C@@H]1C/C=C1/C(=O)OC[C@H]1O	inactive	–

Structure (SMILES)	Potency	activity change, negative = inhibition [%]
NC(Cc1c[nH]c2ccccc12)C(=O)NC(CCC(=O)O)C(=O)O (stereo not given)	–	6.12
CC(=O)NCCCCn1c2c(c3ccccc31)C(=O)NCC2	–	-1.28
CN1CCC(c2c[nH]c3ccc(NC(=O)c4ccc(F)cc4)cc23)CC1	16.9 µM (active)	–
O=c1c2cccnc2n(-c2cccc([N+](=O)[O-])c2)c(=O)n1Cc1ccncc1	1.51 µM (active)	–
CCc1cc2c(=O)c(-c3nc4ccccc4s3)coc2c(CN2CCCCC2)c1O	–	1.75
COc1cc(NC(=O)c2ccccn2)ccc1Cl	23.9 µM (active)	–
CCn1nnnc1NCc1ccc(C(C)C)cc1	–	-13.9
OC[C@H]1O[C@@H](n2cnc3c2NC=NC[C@H]3O)C[C@@H]1O	–	5.8
CC(C)Nc1cc(-c2c[nH]c(C(=O)N[C@H](CO)c3cccc(Cl)c3)c2)c(Cl)cn1	19 µM (active)	–
CCc1c(CC(N)=O)c2cc(OCCCP(=O)(O)O)ccc2n1Cc1ccccc1	–	-10.4
CCCCNC(=O)[C@@H]1Cc2ccccc2N1C(=O)[C@@H](N)CC	–	3.04
CNC(=O)Nc1ccc(OC)c(NC(=O)NC(=O)c2cc(F)c(F)cc2Cl)c1	–	16.3
COc1cccc(-c2ccc([C@@H](Oc3cc(-c4ccc(C[C@H](N)C(=O)O)cc4)nc(N)n3)C(F)(F)F)cc2)c1	–	-16.2
Cc1nc2c(-c3cnc(N)nc3)nc(N3CCOCC3)nc2n1C(C)C	–	3.81
CN(C)C/C=C/C(=O)Nc1ccc(C(=O)Nc2cccc(Nc3ncc(Cl)c(-c4c[nH]c5ccccc45)n3)c2)cc1	–	10.5
O=C1N(CC2CCCCN2)CCN1c1ccccc1 (stereo not given)	15.1 µM (active)	–
CON(C)C(=O)N1N=C(c2cc(F)ccc2F)S[C@@]1(CCCN)c1ccccc1	19 µM (active)	–
COc1ccc2cc(OCC3(C(=O)O)CN(C(=O)c4ccc(F)cc4)C3)ccc2c1	–	8.9
FC(F)(F)c1cc(C(F)(F)F)c2ccc3nc(-c4nnco4)cn3c2n1	–	16.3
O=C(NCC(=O)N1CC[C@H](NC2CCC(O)(c3ccc(-c4ncccn4)cn3)CC2)C1)c1cccc(C(F)(F)F)c1 (stereo not given in full)	–	0.991

Each compound was assayed against Cytochrome P450 2C9 (Homo sapiens) (UniProt P11712) (assay: Cytochrome P450 family 2 subfamily C member 9 (CYP2C9) small molecule antagonists: luciferase biochemical (cell-free) qHTS assay (AID 1645842)). Conditions: P450-Glo CYP2C9 enzyme assay, luciferin luminescence; series mostly up to 57.4 µM; activity change, negative = inhibition: at the top concentration.
Chain of Cytochrome P450 2C9 (Homo sapiens) (P11712 whole entry, looked up): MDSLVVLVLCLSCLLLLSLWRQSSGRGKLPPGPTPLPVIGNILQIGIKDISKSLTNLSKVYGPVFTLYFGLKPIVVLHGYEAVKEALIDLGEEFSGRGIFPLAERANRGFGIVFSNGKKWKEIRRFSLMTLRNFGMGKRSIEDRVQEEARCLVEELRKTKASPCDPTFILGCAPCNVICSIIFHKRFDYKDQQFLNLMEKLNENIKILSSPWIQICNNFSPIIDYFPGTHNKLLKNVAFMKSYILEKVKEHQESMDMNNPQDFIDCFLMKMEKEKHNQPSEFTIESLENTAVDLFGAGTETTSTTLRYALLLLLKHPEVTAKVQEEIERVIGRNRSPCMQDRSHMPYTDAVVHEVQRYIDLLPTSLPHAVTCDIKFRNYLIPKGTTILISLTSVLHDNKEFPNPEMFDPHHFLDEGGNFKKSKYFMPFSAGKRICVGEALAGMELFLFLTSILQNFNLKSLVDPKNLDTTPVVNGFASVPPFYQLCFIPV
Summary of the method: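 Luminescence, after 20 min with luciferin detection reagent, reflected CYP2C9 turnover during a 1 h NADPH-driven reaction at 37C. Enzyme-substrate mix contained 0.4% bovine serum albumin and was preincubated with compound 10 min at room temperature.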

Structure (SMILES)	Potency	activity change, negative = inhibition [%]
CCC(=O)N[C@@H]1Cc2ccccc2[C@H](c2ccccc2)C1	3.01 µM (active)	–
Cc1cc(Nc2ncc(Cl)c(Nc3ccccc3S(=O)(=O)C(C)C)n2)c(OC(C)C)cc1C1CCNCC1	3.38 µM (active)	–
O=C1NC(=Nc2ccccc2F)S/C1=C\c1ccc(C(=O)O)cc1	10.7 µM (active)	–
CNC(=O)COC(=O)NCCC1CCN(c2cccc(C)n2)CC1	–	-2.65
CCn1c2ccccc2c2cc(CNC)ccc21	–	-12.1
Cc1cc(C)c(S(=O)(=O)N(Cc2ccc(-c3cccc(S(C)(=O)=O)c3)cc2)Cc2ccc(C(F)(F)F)o2)c(C)c1	0.268 µM (active)	–
O=C(Nc1cccnn1)N1CCC(=Cc2cccc(Oc3ccc(C(F)(F)F)cn3)c2)CC1	–	6.08
Cc1ccc(C(=O)Nc2ccc(Oc3cc4cnn(C)c4cc3-c3cn[nH]c3)c(F)c2)c(=O)n1-c1ccc(F)cc1	2.68 µM (active)	–
N[C@@H](CC(=O)N1CCn2c(nnc2C(F)(F)F)C1)Cc1[nH]nc2c(F)c(F)ccc12	–	-16
CO[C@@H]1COCC[C@@H]1N[C@@H]1CC[C@@](C(=O)N2CCc3ncc(C(F)(F)F)cc3C2)(C(C)C)C1	–	5.09
Cc1nn(C)c(COc2ccc(N3CCN(S(=O)(=O)N(C)C)CC3)cc2)c1-c1cccc2c(CCCOc3cccc4ccccc34)c(C(=O)O)n(CCN3CCOCC3)c12	13.5 µM (active)	–
CC1(C)CC(=O)N(CCCCN2CCN(c3ncccn3)CC2)C(=O)C1	–	-1.34
CCCCN(CCCC)C(=O)CN1C[C@H](c2ccc3c(c2)OCO3)[C@@H](C(=O)O)[C@@H]1c1ccc(OC)cc1	21.3 µM (active)	–
CNC(=O)c1ccc(Nc2ncc(C(F)(F)F)c(NCc3nccnc3N(C)S(C)(=O)=O)n2)cc1	3.79 µM (active)	–
O=C(O)c1n[nH]c2c1C[C@H]1C[C@@H]21	–	-1.24
O=C1CC(c2ccc([N+](=O)[O-])cc2)=NN1c1ccccc1	13.5 µM (active)	–
O=C(COc1ccc(Cl)cc1)NC1CCC(NC(=O)COc2ccc(Cl)cc2)CC1 (stereo not given)	–	-3.46
Cc1cc(N2CCCCC2)nc2ccccc12	–	34.4
Cc1[nH]cnc1C1CCN(c2nc3cccc4c3n2CCC4=O)CC1	9.52 µM (active)	–
C=C1CC[C@@H]2[C@](C)(CO)[C@H](O)CC[C@@]2(C)[C@@H]1C/C=C1/C(=O)OC[C@H]1O	–	-8.58

Structure (SMILES)	Potency	activity change, negative = inhibition [%]
NC(Cc1c[nH]c2ccccc12)C(=O)NC(CCC(=O)O)C(=O)O (stereo not given)	–	-3.03
CC(=O)NCCCCn1c2c(c3ccccc31)C(=O)NCC2	–	-21
CN1CCC(c2c[nH]c3ccc(NC(=O)c4ccc(F)cc4)cc23)CC1	–	-3.31
O=c1c2cccnc2n(-c2cccc([N+](=O)[O-])c2)c(=O)n1Cc1ccncc1	0.268 µM (active)	–
CCc1cc2c(=O)c(-c3nc4ccccc4s3)coc2c(CN2CCCCC2)c1O	0.12 µM (active)	–
COc1cc(NC(=O)c2ccccn2)ccc1Cl	23.9 µM (active)	–
CCn1nnnc1NCc1ccc(C(C)C)cc1	7.56 µM (active)	–
OC[C@H]1O[C@@H](n2cnc3c2NC=NC[C@H]3O)C[C@@H]1O	–	0.388
CC(C)Nc1cc(-c2c[nH]c(C(=O)N[C@H](CO)c3cccc(Cl)c3)c2)c(Cl)cn1	4.77 µM (active)	–
CCc1c(CC(N)=O)c2cc(OCCCP(=O)(O)O)ccc2n1Cc1ccccc1	–	-7.32
CCCCNC(=O)[C@@H]1Cc2ccccc2N1C(=O)[C@@H](N)CC	–	-22.3
CNC(=O)Nc1ccc(OC)c(NC(=O)NC(=O)c2cc(F)c(F)cc2Cl)c1	–	5.68
COc1cccc(-c2ccc([C@@H](Oc3cc(-c4ccc(C[C@H](N)C(=O)O)cc4)nc(N)n3)C(F)(F)F)cc2)c1	6.74 µM (active)	–
Cc1nc2c(-c3cnc(N)nc3)nc(N3CCOCC3)nc2n1C(C)C	12 µM (active)	–
CN(C)C/C=C/C(=O)Nc1ccc(C(=O)Nc2cccc(Nc3ncc(Cl)c(-c4c[nH]c5ccccc45)n3)c2)cc1	7.56 µM (active)	–
O=C1N(CC2CCCCN2)CCN1c1ccccc1 (stereo not given)	–	-3.83
CON(C)C(=O)N1N=C(c2cc(F)ccc2F)S[C@@]1(CCCN)c1ccccc1	3.01 µM (active)	–
COc1ccc2cc(OCC3(C(=O)O)CN(C(=O)c4ccc(F)cc4)C3)ccc2c1	16.9 µM (active)	–
FC(F)(F)c1cc(C(F)(F)F)c2ccc3nc(-c4nnco4)cn3c2n1	–	2.62
O=C(NCC(=O)N1CC[C@H](NC2CCC(O)(c3ccc(-c4ncccn4)cn3)CC2)C1)c1cccc(C(F)(F)F)c1 (stereo not given in full)	–	-13.4
